High-throughput results from PubChem.
Giardia FBPA inh: inhibitors of Giardia lamblia fructose-1,6-bisphosphate aldolase. Potency, µM (highest dose often 59.6 µM), for inactives: top-dose activity, negative = inhibition, most hits filed as inhibitors. purified Giardia FBPA. A8B2U2. hit rate 0.71% among 290,000; note: potency is the fitted concentration of half-maximal effect; nearly all actives have a fitted effect of over 55% in size
Target sequence (A8B2U2 whole entry, looked up): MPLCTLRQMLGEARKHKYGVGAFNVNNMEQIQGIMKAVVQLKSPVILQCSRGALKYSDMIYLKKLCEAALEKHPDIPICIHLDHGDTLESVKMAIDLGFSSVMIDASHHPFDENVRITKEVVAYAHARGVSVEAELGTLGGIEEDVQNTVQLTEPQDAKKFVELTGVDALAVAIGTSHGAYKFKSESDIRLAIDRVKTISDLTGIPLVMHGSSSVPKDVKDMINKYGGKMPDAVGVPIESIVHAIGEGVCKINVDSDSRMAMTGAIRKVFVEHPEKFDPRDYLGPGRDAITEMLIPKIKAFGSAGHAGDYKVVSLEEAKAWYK
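40 nM FBPA preincubated 10 min at RT with compound (up to 57.5 uM final), then substrate plus GAPDH/TPI/NAD/arsenate coupling and diaphorase/resazurin added. Fluorescence read after 20 min at RT, 525/598 nm.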
HCMV antiviral: blocks human cytomegalovirus replication | HFF cells, HCMV-luciferase reporter, 72 h; hits give low values | activity change, negative = inhibition, % at 57.5 µM | hit rate 4.5% among 410,000; in the data active = activity change below about -60%; inconclusive = no clear call, values can overlap the other calls; inactive = above about -39%
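Compounds were evaluated in HFFs infected with an HCMV luciferase reporter virus (MOI 1 PFU/cell). Luciferase in lysates collected 72 h post infection served as the replication measure.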
HCV inh: HCV inhibition | Huh7.5.1 HCVcc-Cre infection, luciferase reporter, 44 h | Potency, µM (titrated, usually from 41.8 µM), inactives show top-dose activity change, negative = inhibition, actives largely listed as inhibitors | hit rate 3.4% among 340,000 | AID 651820; note: potency is the fitted concentration of half-maximal effect
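After 44 h co-culture of compound, cells and HCVcc-Cre (~0.5 moi), substrate is added for 15 min at room temperature and luciferase measured over 15 sec. Cells were seeded at 1,000/well and pre-cultured 4 h.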
Marburg entry inh: inhibitors of Marburg virus binding or cell entry | Marburg virus pseudotyped entry inhibition, cell reporter | hit rate 1.8% among 300,000 | Potency, µM (top dose mostly 37.8 µM), inactives show top-dose activity change, negative = inhibition, usual class: inhibitors; calls by dose curve; tested in HEK293 cells; note: potency is the fitted concentration of half-maximal effect
FMDV antiviral: blocks foot and mouth disease virus; hit rate 1.2% among 410,000; FMDV antiviral cell-based qHTS; Potency, µM (series often up to 57.9 µM), for inactives: at the top dose activity change, negative = inhibition, actives largely listed as inhibitors; AID 1159524; calls by dose curve; tested in HEK293T cells; note: read-out not given here; potency is the fitted concentration of half-maximal effect; nearly all actives have a fitted effect of over 45% in size
Lassa entry inh: inhibitors of Lassa virus binding or cell entry; Lassa virus pseudotype entry inhibition, cell reporter; hit rate 1.2% among 300,000; Potency, µM (top dose mostly 37.9 µM), for inactives: at the highest dose activity change, negative = inhibition, hits mostly inhibitors; calls by dose curve; tested in HEK293 cells; note: potency is the fitted concentration of half-maximal effect; nearly all actives have a fitted effect of over 50% in size
Numbers without * were called inactive; ? = inconclusive; / = not tested or not shown; [ ] = remark or other dose. This is a sample that favours compounds with a hit; in the whole collection about 8.3% have one here. Unless noted, calls come from the whole dose curve; as a rule, active = well fitted curve in the direction sought with a large enough effect; inconclusive = small, poorly fitted or top-dose-only effect, or another doubt; inactive = no such curve, though single readings can be large; an effect the other way counts as inactive or inconclusive. % is set by controls: 0 for no effect and ±100 for the full control effect.

SMILES | Giardia FBPA inh | HCMV antiviral | HCV inh | Marburg entry inh | FMDV antiviral | Lassa entry inh
CCOC(=O)C1(CCOc2ccccc2)CCN(Cc2ccc3nonc3c2)CC1 | -12% | -14 | 10µM* | 5%[46.1 µM] | ? | 6%
CC(C)(C)[C@H]1COC(=O)CCCC/C=C\C[C@H](CC(=O)N(CCO)Cc2ccccc2)C(=O)N1 | / | 21 | 10% | / | -20% | /
COC(=O)c1cc2occc2n1Cc1nc(-c2cccc(Br)c2)oc1C | / | 6 | / | 3%[46.1 µM] | -18% | /
Clc1cccc(Cl)c1C[n+]1cccc2ccccc21 | / | -81* | ? | ? | ? | ?
CCOc1ccccc1NC(=O)NNC(=O)c1ccc2ccccc2c1 | / | -27 | 10% | ? | 8% | ?
CCCN(CCC)CC(O)Cn1c2ccccc2c2ccccc21 (stereo unspecified) | -1% | -29 | ? | 7.1µM* | -5% | -9%[46.1 µM]
COc1ccc(C(=O)N2CCC(c3nc(-c4ccc(S(=O)(=O)N5CCCC5)cc4)no3)CC2)cc1 | / | -81* | / | ? | -24% | -24%[46.1 µM]
CCC(CC)COC(=O)C1=C(C)NC(=O)NC1c1ccc2c(c1)OCO2 (stereo unspecified) | 1% | -22 | 10µM* | ? | ? | ?
CCOc1ccc2[nH]c3c(NCCN(CC)CC)ncnc3c2c1 | -6% | 17 | -2% | ? | -3% | -26%
COC(=O)c1c(-c2cccs2)csc1NC(=O)COc1c(C)ccc(C)c1C | / | -9 | / | ? | -25% | 3%[46.1 µM]
Cc1ccc(S(=O)(=O)N(C)C)cc1NC(=S)Nc1ccc2cn[nH]c2c1 | -12% | -67* | 2% | -5%[46.1 µM] | -8% | 14%
CCS(=O)(=O)N1CCN(Cc2ccccc2OC)CC1 | -1% | -12 | 8% | -5% | / | 12%
CCN=c1sc2ccccc2n1CC(O)COc1ccccc1 (stereo unspecified) | -6% | ? | 13µM* | -25% | ? | -4%
COCc1ccc(CN2CCOc3ccc(C4=CCCCC4)cc3C2)o1 | / | / | / | / | -8% | /
CCOc1cccc(/C=N/NC(=O)c2cc(C3CC3)[nH]n2)c1O | -26% | -90* | 11µM* | / | 25% | /
C[C@H]1[C@@H](NS(=O)(=O)c2cc(Cl)cc(Cl)c2)CC[C@@]23CCCN2C(=O)CCC[C@@H]13 | / | -5 | / | / | / | /
COc1ccc(Br)cc1/C=N/NC(=O)c1cc(Br)ccc1O | 2% | / | / | / | / | /
Cc1c(F)cccc1NC(=O)CCCCCC1NC(=O)NC1C (stereo unspecified) | 8% | -71* | 14% | 20% | 44% | 17%
COc1ccc(C(=O)NC(Nc2ccc(C)cc2)C(Cl)(Cl)Cl)cc1 (stereo unspecified) | -6% | -72* | ? | ? | ? | -11%
Cc1sc2nc3c4ccccc4c(NCc4ccco4)nn3c(=O)c2c1C | -11% | 195 | -6% | 12% | 70% | ?
CCc1nnc(NC(=O)CSc2ccc(-c3nc4ccccc4[nH]3)cn2)s1 | -1% | -94* | -1% | 25% | / | ?
Cc1ccc(N(C)S(=O)(=O)c2cccc(C(=O)N3CCN(Cc4ccccc4)CC3)c2)cc1 | / | 0 | ? | / | -28% | /
O=S(=O)(c1ccc(Cl)cc1)N1CCC(O)(CN2CCN(Cc3ccccc3)CC2)CC1 | 4% | -35 | 13µM* | ? | 0% | -29%
Cc1ccccc1C1=NC(C)(CC(=O)Nc2ccc(F)cc2F)ON1C (stereo unspecified) | / | -3 | / | / | / | /
Cc1ccccc1-c1cc(-c2ccccc2O)n[nH]1 | -4% | 155 | 7.1µM* | 0% | 57% | -26%
SMILES | Giardia FBPA inh | HCMV antiviral | HCV inh | Marburg entry inh | FMDV antiviral | Lassa entry inh
COC(=O)C(c1ccccc1)(c1cn(Cc2ccccc2)c2ccccc12)C(Nc1ccccc1)c1ccccc1 (stereo unspecified) | / | -21 | / | / | / | /
O=C(c1ccccc1-n1cccn1)N1CCOc2ccc(CN3CCOCC3)cc2C1 | / | / | / | / | -4% | /
Cc1cn([C@H]2C[C@@H](N=[N+]=[N-])[C@@H](CO)O2)c(=O)[nH]c1=O | 0% | / | / | ? | / | /
CCN(CC)C(=O)CC(c1ccc(F)cc1)c1ccc(OC)cc1 (stereo unspecified) | 2% | -67* | -9% | -25% | -30% | -24%
C#CC(N)CCC(=O)O (stereo unspecified) | -4% | / | / | ? | / | -3%
COc1cc(C2NC(=S)NC3=C2CCc2ccccc23)cc(OC)c1OC (stereo unspecified) | -6% | 4 | -8% | -2% | ? | 19%
Cc1c(CCCN)c2ccccc2n1Cc1ccccc1 | -1% | -35 | 11µM* | / | 0% | /
C/C(=N\NC(=O)COc1ccc(C(C)(C)C)cc1)c1cc2ccccc2o1 | 5% | -38 | 10% | 10µM* | -13% | 3.2µM*
Cc1nc(N/N=C/c2ccccn2)sc1C | -22% | -98* | ? | 1.3µM* | -30% | 1.8µM*
CCOC(=O)N1CCN(C(=O)CCC(=O)c2ccc(OCC)cc2)CC1 | 2% | -28 | 10% | 13%[46.1 µM] | 7% | 11µM*
O=C(CCC1CCCN(C(=O)CCN2CCCCC2=O)C1)NCc1ccccc1F (stereo unspecified) | -2% | -105* | 9% | 1%[46.1 µM] | 8% | 11%[46.1 µM]
CCOc1cc(/C=N/NC(=O)c2ccccc2OCc2ccc(F)cc2)ccc1O | / | -82* | ? | / | ? | /
CSCCC(NS(=O)(=O)c1ccc(Cl)cc1)C(=O)OCC(=O)c1c(C)[nH]c2ccccc12 (stereo unspecified) | -12% | 39 | -14% | 12µM* | 35µM* | ?
CC1(C)CC(C)(c2ccc(O)cc2O)N(c2cccc(Cl)c2)C(=S)N1 (stereo unspecified) | -1% | 85 | ? | -33% | 5% | 11%
Clc1ccc(CN2CCN(c3ncnc4scc(-c5cccs5)c34)CC2)cc1 | -13% | -98* | ? | ? | ? | ?
CC1CCCN(c2nc(NCc3ccco3)nc(N)c2[N+](=O)[O-])C1 (stereo unspecified) | 10% | -102* | ? | ? | 0% | ?
CCSCCc1nnc(NC(=O)Nc2cccc(C(F)(F)F)c2)s1 | -3% | -83* | 3.5µM* | / | ? | /
Cc1ccc(Sc2cc(NCCCO)c([N+](=O)[O-])c3nonc23)cc1 | ? | 1 | 17% | / | ? | /
COc1ccc(OC)c(CNC(=O)c2ccc(NC(=O)c3nsc4ccccc34)cc2)c1 | / | 74 | / | / | 5% | -14%[46.1 µM]
COc1ccc(C2C(C(=O)N3CCCCC3)CCC(=O)N2c2cc(OC)c(OC)c(OC)c2)cc1 (stereo unspecified) | -2% | / | 2% | 11% | -18% | 7.3µM*
CSc1nn(Cc2cccc(Cl)c2)c(N(C(C)=O)C(C)=O)c1S(=O)(=O)c1ccccc1 | / | -19 | / | -23%[46.1 µM] | 0% | ?
